# TGFb SMAD3 inh: blocks TGF-b signaling. hit rate 1.2% among 410,000. Potency, µM (titrated, usually from 46.1 µM), for the others: at the top dose activity, negative = inhibition, actives largely listed as inhibitors. HepG2 CAGA-GFP TGF-b/SMAD3 reporter, GFP fluorescence, 18 h; TGF-beta stimulated, 500 pg/mL final; further: potency means the concentration at half of the fitted maximal effect; on the % scale 0 is the no-effect control and ±100 the full control effect; nearly all actives have a fitted effect of over 65% in size
#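 Inhibition of TGF-beta-driven CAGA-GFP reporter expression in HEPG2 cells is measured by cellular GFP fluorescence after 18 h stimulation with 500 pg/mL recombinant TGF-beta in 1% FBS medium at 37 degrees C.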
# HepG2 tox: HepG2 cytotoxicity, counter-screen for TGF-b inhibitors; HepG2 CAGA-GFP viability, ATP luminescence, 18 h; Potency, µM (series often up to 46.1 µM), inactives show at the top dose activity change, negative = cytotoxicity, usual class: cytotoxic; hit rate 0.76% among 410,000; further: potency means the concentration at half of the fitted maximal effect
#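 CellTiter-Glo luminescence gave cytotoxicity after 18 hours at 37 degrees C. The cells were HepG2 CAGA-GFP in 1% FBS DMEM, stimulated with 500 pg/mL TGF-beta after compound addition. %Activity was normalised to no-cell wells (complete cell-killing) and DMSO (no toxicity), and curves were fitted and classified.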
# TDP1 cell noCPT: qHTS for Inhibitors of human tyrosyl-DNA phosphodiesterase 1 (TDP1): qHTS in cells in absence of CPT; AID 686978, 2013; hit rate 15% among 420,000; Potency, µM (titrated, usually from 46.2 µM), for inactives: at the highest dose activity change, negative = growth inhibition, hits mostly inhibitors; DT40 Tdp1-/- hTDP1 cells, no CPT, ATP luminescence, 48 h; further: potency means the concentration at half of the fitted maximal effect; on the % scale 0 is the no-effect control and ±100 the full control effect; nearly all actives have a fitted effect of over 55% in size
#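 Cells were dispensed at 400 per well, compounds added by pin tool, plates incubated ≥48 hr at 37 °C, then CellTiter-Glo added for 30 min at room temperature before luminescence reading. Line: DT40 Tdp1-/- complemented with hTDP1; camptothecin omitted.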
# TDP1 cell CPT: growth inhibition of DT40 Tdp1-/-;hTDP1 cells with camptothecin (screen for TDP1 inhibitors) | Potency, µM (highest dose often 46.2 µM), without a hit: at the highest dose activity change, negative = growth inhibition, actives largely listed as inhibitors | hit rate 12% among 420,000 | chicken DT40 Tdp1-/-;hTDP1 cells + 20 nM CPT, ATP luminescence, 48 h | AID 686979; further: potency means the concentration at half of the fitted maximal effect; on the % scale 0 is the no-effect control and ±100 the full control effect; nearly all actives have a fitted effect of over 55% in size
#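 Chicken DT40 Tdp1-/- cells stably complemented with human TDP1 were seeded at 400 cells/well in medium containing 20 nM camptothecin, exposed to pin-transferred compounds, and grown at 37 °C for at least 48 hr. Viability was read as ATP luminescence.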
# S-ASM inh: blocks human secretory acid sphingomyelinase. P17405. placental ASM, HMU-PC fluorogenic substrate, 60 min. Potency, µM (titrated, usually from 57.5 µM), without a hit: at the highest dose activity change, negative = inhibition, usual class: inhibitors. hit rate 0.006% among 340,000. AID 504937; further: potency means the concentration at half of the fitted maximal effect
# Target sequence (P17405 47-631 limits assumed): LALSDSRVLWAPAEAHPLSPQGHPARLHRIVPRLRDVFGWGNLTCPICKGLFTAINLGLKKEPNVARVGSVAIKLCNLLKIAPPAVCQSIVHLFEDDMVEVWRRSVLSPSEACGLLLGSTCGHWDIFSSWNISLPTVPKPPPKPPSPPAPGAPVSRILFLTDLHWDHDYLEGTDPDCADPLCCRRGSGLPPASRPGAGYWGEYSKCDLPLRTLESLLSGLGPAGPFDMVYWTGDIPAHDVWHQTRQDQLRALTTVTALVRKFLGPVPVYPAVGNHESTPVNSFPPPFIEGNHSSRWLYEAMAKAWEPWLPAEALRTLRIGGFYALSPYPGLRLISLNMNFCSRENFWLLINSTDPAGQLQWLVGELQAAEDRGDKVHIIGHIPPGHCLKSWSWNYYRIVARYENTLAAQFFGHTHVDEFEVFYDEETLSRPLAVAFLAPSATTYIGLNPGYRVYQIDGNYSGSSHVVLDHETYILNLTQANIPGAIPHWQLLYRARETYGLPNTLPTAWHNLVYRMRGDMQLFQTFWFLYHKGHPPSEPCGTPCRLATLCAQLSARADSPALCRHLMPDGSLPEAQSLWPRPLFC
#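 Steps: dispense placental human ASM, pin compound, wait 10 min at room temperature, add HMU-PC0 substrate at 9 uM final, incubate 60 min at 37 °C, add stop solution raising pH to 10, read fluorescence.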
# IL-1B inflam inh: blocks inflammasome-driven IL-1 beta release; THP-1 LPS/ATP IL-1B secretion, AlphaLISA, 16 h; hits give low values; activity change, % at 57.5 µM; hit rate 4.7% among 360,000; in the data active means activity change below about -50%; inconclusive means mostly about -30% to -49%; further: on the % scale 0 is the no-effect control and ±100 the full control effect
#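 Secreted IL-1B measured by AlphaLISA bead assay after 16 h compound exposure of THP-1 cells; compounds (final up to 57.5 uM) added 1 h before LPS (250 ng/mL) and ATP (1.25 mM) stimulation; lower signal means less secretion.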
# Active calls of the source: *; ? = inconclusive; · = no result given; [ ] = remark or other dose. The list is not random: actives were taken first. Their share in the collection is about 19%. Unless noted, the call rests on the fitted dose curve; in most records, active means well fitted curve in the direction sought with a large enough effect; inconclusive means small, poorly fitted or top-dose-only effect, or another doubt; inactive means no such curve, though single readings can be large; an effect the other way counts as inactive or inconclusive.
SMILES,TGFb SMAD3 inh,HepG2 tox,TDP1 cell noCPT,TDP1 cell CPT,S-ASM inh,IL-1B inflam inh
C/C(CCc1oc2c(Br)cc(Br)cc2c1-c1ccc(C)o1)=N\O,-24%,-30%,18µM*,16µM*,-2%,11
c1ccc(Cn2c(-c3ccccc3)nc3nc4ccccc4nc32)cc1,-13%,-32%,23µM*,21µM*,48%,-2
CC(C)(C)OC(=O)N1CCC[C@H]1C(=O)NCc1ccc(F)cc1F,·,·,1%,0%,·,4
Cc1ccc([C@@H]2C[C@H]3[C@@H](CN2S(=O)(=O)c2ccc(Cl)cc2)C(=O)C[C@@H](c2ccc(Cl)cc2)N3S(=O)(=O)c2ccccc2C)cc1,19%,0%,?,-21%,·,13
Cc1ccc(NC(=O)c2cc3ccccc3oc2=O)cc1S(=O)(=O)N(C)C,6%,-2%,-1%,-1%,-3%,30
CSCCC(NC(=O)c1ccc(Cl)cc1Cl)C(=O)NCc1ccncc1 (stereo not given),-1%,0%,?,1%,6%,-13
COc1cccc(CNC(=O)CCC2CCCN(C(=O)CCn3cncn3)C2)c1 (stereo not given),13%,-8%,4%,0%,-2%,13
CCOC(=O)C1=CCC(c2ccc(C)cc2)N(S(=O)(=O)c2ccc(C)cc2)C1 (stereo not given),?,-4%,18µM*,23µM*,·,28
COc1cc(Cl)c(C)cc1NC(=O)c1cnc(N2CCOCC2)c2ccccc12,?,-10%,9.2µM*,10µM*,·,·
Cc1cc(/C=C/c2ccccc2)nc2ccccc12,-25%,-23%,10µM*,?,·,·
O=C(Nc1ccccc1N1CCCC1)c1ccc(Cl)c(S(=O)(=O)N2CCOCC2)c1,-29%,-12%,?,-26%,1%,-5
CC1(C(=O)Nc2nc3ccc(S(C)(=O)=O)cc3s2)CC1(Cl)Cl (stereo not given),15%,3%,?,?,8%,-20
Cc1ccc(NC(=O)C2=CC(c3ccc(C)cc3)=NS(=O)(=O)N2C)cc1,-14%,-26%,?,?,-18%,19
CCC(=O)N1CCc2cc(S(=O)(=O)CCC(=O)Nc3nc(C)cs3)ccc21,-4%,-13%,?,?,0%,-58*
CCc1nnc(N/N=C/c2cccs2)n1N,13µM*,-98%,?,26µM*,-3%,0
COc1ccc(Br)c(C(=O)N2CCN(S(=O)(=O)/C=C/c3ccccc3)CC2)c1,-17%,19%,-21%,-26%,4%,-15
CCc1ccc(C2NC(=O)c3ccccc3O2)cc1 (stereo not given),12%,0%,-14%,12%,-2%,-10
CCN(CC)C(=S)SCC(=O)c1ccc(F)cc1,-25%,-100%,4.1µM*,2.9µM*,0%,9
COC(=O)C(C)NC(=O)N1CCN(c2nnc(C)c3c(C)n(-c4ccc(Cl)cc4)nc23)CC1 (stereo not given),15%,3%,23µM*,?,·,·
Cc1nc(C(=O)NNC(=O)c2ccc(Cl)cc2)cs1,10%,6%,12µM*,16µM*,-1%,66
CC(OC(=O)c1cnccn1)C(=O)c1ccccc1 (stereo not given),-3%,-6%,-1%,10%,-2%,-2
CCN(Cc1ccncc1)Cc1ccc2c(c1)CN(C(=O)c1ccc(C#CC(C)(C)O)o1)CCO2,·,·,?,4%[9.04 µM],·,·
CCNc1nc(NC(C)C)nc(Oc2ccc(OCCOc3ccc(C)cc3)nn2)n1,1%,3%,?,21µM*,-2%,16
Cc1cc(C)c(NC(=O)CNC(=O)COC(=O)/C=C/c2cccs2)c(C)c1,1%,9%,-12%,-6%,2%,17
Cc1ccc(F)c(S(=O)(=O)NC(=O)C2(C)CCN2C(=O)Cc2cc(F)ccc2F)c1 (stereo not given),-6%,-1%,0%,2%,·,21
SMILES,TGFb SMAD3 inh,HepG2 tox,TDP1 cell noCPT,TDP1 cell CPT,S-ASM inh,IL-1B inflam inh
COCCN(C(=O)CSc1nnc(-c2ccc(F)cc2)n1N)c1c(N)n(CC(C)C)c(=O)[nH]c1=O,2%,8%,-17%,-8%,·,25
Cn1c(C=O)c(-c2ccc3c(c2)OCCO3)c2ccccc21,?,-15%,18µM*,?,49%,-8
CCOc1ccccc1N=C1SCC(C)N1C(=O)C1CCN(c2ncnc3sc(C)c(C)c23)CC1 (stereo not given),?,-11%,15µM*,21µM*,-1%,0
CCCNC(=O)c1nnsc1S(=O)c1ccc(Cl)cc1 (stereo not given),?,-104%,0.52µM*,0.41µM*,-3%,-102*
CC(=O)/C(C#N)=C1\NC(=O)C(Cc2ccccc2Cl)S1 (stereo not given),61%,-33%,?,?,6%,15
CC(=O)c1ccc(OC2(C)CCN(CCOc3ccc(C)cc3)C2)cc1 (stereo not given),-18%,-11%,5.8µM*,16µM*,·,-12
CC(=O)COc1cccc2ccc(/C=C/c3ccc(Br)s3)nc12,?,-16%,?,21µM*,119%,12
CC(C)=CC(=O)O[C@@H]1Cc2cc3ccc(=O)oc3cc2OC1(C)C,-14%,-14%,?,?,-4%,-1
CCOc1ccc(Nc2cc(C)nc3nncn23)cc1,-28%,-16%,-4%,-6%,·,·
Cc1cc(NC(=O)CCC(=O)N(CC(=O)NC2CCCC2)c2ccc(F)c(Cl)c2)no1,30%,-1%,-8%,-6%,4%,2
C=CCNC(=O)Nc1ccc(F)c(Cl)c1,-3%,0%,-10%,-19%,1%,-2
COc1cc(-c2oc3ccc(C)cc3c(=O)c2O)cc(OC)c1OC,2.5µM*,-42%,?,5.8µM*,·,·
CCc1ccc(NC(=O)CSc2nc3ccccc3nc2N2CCCCC2)cc1,-1%,-6%,10µM*,?,9%,32
CC(C)OCCCNC(=O)c1cc(-c2cccs2)nc2ccccc12,0%,-14%,?,16µM*,106%,25

# From PubChem BioAssay
